Laboratory results as given in PubChem BioAssay (NCI).
Compounds without any hit were thinned out: in the full panel of roughly 83,000, 20% have a hit.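 Growth was measured after 48 h exposure to one concentration of compound in 96-well plates. Values under 10 count as active.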 Calls of active or inactive are those of the source.

How the values were obtained:
Assay in all cases: NCI-60 one-dose screen, 48 h (100 = growth as untreated, 0 = no growth, -100 = all killed)
Conditions in all cases: 10 µM unless noted
[1] = test system: HT29 colon
[2] = test system: SNB-75 CNS
[3] = test system: SNB-19 CNS
[4] = test system: U251 CNS
[5] = test system: PC-3 prostate
[6] = test system: SK-MEL-5 melanoma
[7] = test system: UACC-62 melanoma
[8] = test system: LOX IMVI melanoma
[9] = test system: SK-MEL-28 melanoma
[10] = test system: SK-MEL-2 melanoma

Measured: growth

C=C(C)[C@H]1CC/C(C)=C/CC[C@]2(C)O[C@H]2CC/C(COC(C)=O)=C\C1=O
inactive: [1] 115% | [2] 120% | [3] 108% | [4] 101% | [5] 94.6% | [6] 109% | [7] 108% | [8] 88.1% | [9] 116%

CC(C)(C)c1ccc(S(=O)(=O)O)s1
inactive: [1] 106% | [2] 92.4% | [3] 95.5% | [4] 105% | [5] 52.7% | [6] 109% | [7] 93.8% | [8] 102% | [9] 112%

C=C(C)[C@@H]1C/C=C(/C=O)CC[C@@H]2O[C@@]2(C)CC/C=C(\C)CC1
inactive: [1] 127% | [2] 87.1% | [3] 110% | [4] 104% | [5] 63.3% | [6] 101% | [7] 92.3% | [8] 93.3% | [9] 118%

COc1ccc(C(=O)C(C)Br)cc1OC (stereo unspecified)
inactive: [1] 37.7% | [2] 85.8% | [3] 95.7% | [4] 78.7% | [5] 98.6% | [6] 92.1% | [7] 86.3% | [8] 79.2% | [9] 112% | [10] 86%

Cn1cc(-c2csc(-c3c[nH]c4ncccc34)n2)c2cc(Br)cnc21
inactive: [1] 50.6% | [3] 50.5% | [5] 34.9% | [6] 35.8% | [7] 32.5% | [8] 20.5% | [9] 27.7% | [10] 78.2%
active: [2] -28.8% | [4] 3.32%

O=C(Nc1cccc(-n2cc(-c3ccncc3)c(-c3ccc(O)c(Cl)c3)n2)c1)Nc1ccc(Cl)c(C(F)(F)F)c1
active: [2] -12% | [4] -64.4% | [5] -22.6% | [6] -35.9% | [7] -38.9% | [8] 0.0501% | [9] -12.8%
inactive: [1] 21.6% | [3] 33.1%

CCC(C)CC(C)C(=O)c1c(O)ccn(O)c1=O (stereo unspecified)
inactive: [1] 97.3% | [2] 49.3% | [3] 18.6% | [4] 11.1% | [5] 24.5% | [6] 25.3% | [9] 29% | [10] 41.9%
active: [7] 3.01% | [8] 6.78%

COc1ccc(/C=C2\NC(=S)NC2=O)cc1
inactive: [1] 110% | [2] 106% | [3] 109% | [4] 102% | [5] 106% | [6] 107% | [7] 95.3% | [8] 112% | [9] 119% | [10] 109%

Cn1cc(-c2nc(-c3c[nH]c4ncccc34)cs2)c2cccnc21
inactive: [1] 73.1% | [2] 47.1% | [3] 82.5% | [4] 71.6% | [5] 76.6% | [6] 57.8% | [7] 58.6% | [8] 54.3% | [9] 90.6% | [10] 52.7%

CCSc1nnc2n(Cc3ccccc3)c(=O)c3c(C)c(C(N)=O)sc3n12
inactive: [1] 100% | [2] 69.4% | [3] 108% | [4] 103% | [5] 97.3% | [6] 95.8% | [7] 97.7% | [8] 95.6% | [9] 109% | [10] 102%

COc1cccc2c1C(=O)c1c(O)c3c(c(O)c1C2=O)C[C@@](O)(/C(C)=N/NC(=O)c1cccc([N+](=O)[O-])c1)C[C@@H]3OC1CC(N)C(O)C(C)O1 (stereo partly specified)
active: [1] -53.7% | [2] -34.2% | [3] -20.8% | [4] -29% | [5] -35% | [6] -100% | [7] -93.9% | [8] -33.3% | [9] -66.7% | [10] -73.6%

Clc1ccc2nc(Cl)c3ccccc3c2c1
active: [2] -15.3%
inactive: [1] 44.5% | [3] 53.2% | [4] 20.2% | [5] 84.2% | [6] 84.4% | [7] 96.2% | [8] 83.2% | [9] 97.6% | [10] 99%

Cn1cc(-c2csc(-c3cn(C)c4ncccc34)n2)c2cccnc21
inactive: [1] 98.7% | [2] 75.7% | [3] 94% | [4] 96% | [5] 86.9% | [6] 84.9% | [7] 79.4% | [8] 95% | [9] 101% | [10] 107%

Nc1nc(N)c([N+](=O)[O-])c(=O)[nH]1
inactive: [1] 98.6% | [2] 106% | [3] 108% | [4] 102% | [5] 94.5% | [6] 102% | [7] 105% | [8] 105% | [9] 107% | [10] 84.2%

Cc1nn(-c2ccc(Cl)cc2)c2nc3c(nc12)C(=O)C(=O)c1ccccc1-3
active: [1] 4.77% | [2] -2.08%
inactive: [3] 62.4% | [4] 77.5% | [5] 73.9% | [6] 43.8% | [7] 73.3% | [8] 62.6% | [9] 67.2% | [10] 99.1%

N#CCCN(CCO)c1ccccc1
inactive: [1] 93.7% | [2] 100% | [3] 101% | [4] 101% | [5] 86.7% | [6] 99.9% | [7] 103% | [8] 107% | [9] 108% | [10] 101%

Cc1ccc(NC(=O)CSc2nnc3n(Cc4ccccc4)c(=O)c4c(C)c(C(N)=O)sc4n23)cc1
inactive: [1] 35% | [3] 68.6% | [4] 38.3% | [5] 81.5% | [6] 77.1% | [7] 55.8% | [8] 59.9% | [9] 13.9% | [10] 44.4%
active: [2] -46.4%

Oc1[nH]c2ccccc2c1/C=c1/ccc2c(c1)N=C(c1cc(F)cc(F)c1)N=2
inactive: [1] 57.6% | [2] 51.6% | [3] 67.9% | [4] 53% | [5] 26.2% | [6] 69.5% | [7] 58.2% | [8] 52% | [9] 77.4% | [10] 41.2%

C=Cc1nn2c(CCC(=O)c3nc4ccccc4[nH]3)nnc2s1
inactive: [1] 105% | [2] 110% | [3] 107% | [4] 104% | [5] 98% | [6] 98.2% | [7] 102% | [8] 95% | [9] 113% | [10] 97.5%

Nc1ccccc1-c1ccc([N+](=O)[O-])cc1
inactive: [1] 78.1% | [2] 71.9% | [3] 67.3% | [4] 67.4% | [5] 38.9% | [6] 34.8% | [7] 24.9% | [8] 54.7% | [9] 88.4% | [10] 24.3%

O=C1/C(=C/c2ccc([N+](=O)[O-])o2)Oc2ccc(Cl)cc21
active: [1] -15.3% | [5] -5.46% | [7] -89% | [8] -61.8% | [10] -45.6%
inactive: [2] 66.5% | [3] 91.9% | [4] 50.2% | [6] 18.4% | [9] 11.2%

COc1cc(/C=C2\CCC/C(=C\c3ccc(OCC4CO4)c(OC)c3)C2=O)ccc1OCC1CO1 (stereo unspecified)
inactive: [2] 51.4% | [3] 63.4% | [4] 12.7% | [5] 50.7% | [6] 18.4% | [9] 14.8% | [10] 49.7%
active: [1] -15% | [7] 3.6% | [8] -59.9%

CN1CCCC1c1cccnc1 (stereo unspecified)
inactive: [1] 115% | [2] 99.7% | [3] 105% | [4] 97.1% | [5] 48.7% | [6] 87.7% | [7] 94.1% | [8] 100% | [9] 101%
active: [10] -0.647%

CC/C(=C\c1ccc(N(C)C)cc1)c1ccncc1
inactive: [1] 14.6% | [2] 39.2% | [3] 64.5% | [4] 29.3% | [5] 65.4% | [6] 32.5% | [7] 44% | [8] 41.5% | [9] 65.4% | [10] 49.9%

COc1ccc2c(c1)nc(N)c1c3ccccc3cn21
inactive: [1] 73.8% | [2] 67.6% | [3] 83.4% | [4] 72.8% | [5] 84% | [6] 50.8% | [7] 58.7% | [8] 74.3% | [9] 78.8% | [10] 83.8%

O=Cc1c[nH]c2ccc(NC(=O)OCc3ccccc3)cc12
inactive: [1] 89% | [2] 87.1% | [3] 89% | [4] 78.8% | [5] 48.6% | [6] 99.1% | [7] 90.4% | [8] 105% | [9] 145%
active: [10] -19.1%

CC(C)(C)c1cc(O)c(O)c(C(C)(C)C)c1
inactive: [1] 53.9% | [2] 60.8% | [3] 56.9% | [4] 36% | [5] 39.3% | [6] 70.4% | [7] 33% | [8] 47.3% | [9] 74.9% | [10] 76.6%

c1ccc(-n2nnnc2-c2cccc3ccccc23)cc1
inactive: [3] 36.7% | [4] 19.5% | [6] 22.2% | [7] 31.6% | [8] 18.6% | [9] 56.5% | [10] 23.8%
active: [1] -1.01% | [2] -7.18% | [5] 5.09%
